# Source: PubChem BioAssay
# In the library only some 2.8% were active in any assay of this set; here they are far more common.
# S16 F2sN tox – Cell viability qHTS assay in S16 Pmp22-F2sN cells; S16 Pmp22-F2sN Schwann cells viability, CellTiter-Glo, 24 h; Potency, µM (series often up to 57.5 µM), actives largely listed as cytotoxic; 43,000 compounds, 0.48% hits; also: nearly all actives have a fitted effect of over 65% in size
#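 Rat S16 Schwann reporter line, 24 h treatment with library compounds delivered at 23 nL per well. Cell viability by CellTiter-Glo luminescence.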
# PTAP-TSG101 blk – qHTS Validation Assay for Inhibitors of HIV-1 Budding by Blocking the Interaction of PTAP/TSG101: Sytravon Library Screen; Fluorescence polarization, FITC-PTAP peptide/Tsg101, 20 min; Potency, µM (highest dose often 115 µM), most hits filed as inhibitors; Tumor susceptibility gene 101 protein (Homo sapiens), Q99816; 44,000 tested, under 10 active
#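 qHTS FP binding, 20 min r.t.: 10 uM Tsg101 domain + 50 nM FITC-PTAP peptide, pH 7.5 HEPES buffer with TCEP and EDTA.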
# PMP22 txn prim – Cell-based coincidence reporter assay to measure PMP22 gene transcription in S16 Pmp22-F2sN cells - Primary screen. AID 1508649, 2021. S16 Pmp22-F2sN Schwann cells (luciferase reporters placed in the Pmp22 gene), FLuc/NLuc coincidence luminescence, 24 h. Potency, µM (top dose mostly 57.5 µM), actives largely listed as inhibitors. 43,000 compounds, 2% hits; active = clear falling dose curves in both reporters; inconclusive = both reporters move, but less clearly or upward; inactive = either reporter flat; the % is the NLuc reporter signal
#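 S16(c9) Schwann cells with FLuc/NLuc coincidence reporter in the Pmp22 3' UTR; compounds pin-transferred, 24 h at 37C. Dual-luciferase read: FLuc first, then NLuc after Stop&Glo, each 10 min at room temperature.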
# mTORC1 inh – Acumen qHTS Assay for Inhibitors of the mTORC1 Signaling Pathway in MEF (Tsc2-/-, p53-/-) Cells: Sytravon; Tsc2-/- p53-/- MEF, phospho-rpS6 immunofluorescence/PI, 24 h; 44,000 compounds, 0.78% hits; AID 493208, 2011; Potency, µM (series often up to 38.3 µM), hits mostly inhibitors; also: nearly all actives have a fitted effect of over 50% in size
#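 Readout is phospho-S6 Alexa 488 signal normalized to PI per well, reported as % active cells with thresholds set from rapamycin (7.5 nM) and DMSO controls. Cells: Tsc2-/-, p53-/- MEFs, 24 hrs compound at 37 C; PI cell number serves as viability.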
# GALK inh – qHTS Assay for Inhibitors of Human Galactokinase (GALK): NCGC Sytravon Library Screen; P51570; recombinant GALK, Kinase-Glo ATP luminescence, 1 h; Potency, µM (series often up to 57.5 µM), actives largely listed as inhibitors; 44,000 tested, under 10 active
#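 Human GALK (5 nM) was incubated with 35 uM ATP and 100 uM galactose in 20 mM HEPES pH 8.0 with MgCl2, NaCl, DTT and BSA for 1 h at room temperature. Remaining ATP was measured by Kinase-Glo Plus luminescence.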
# NLuc sat counter – Biochemical NLuc saturation counterscreen for small molecule modulators of PMP22 gene expression - Nano-Glo assay; Secreted NLuc enzyme (filtered S16 cell medium), Nano-Glo luminescence; AID 1508638, 2021; shares compounds with PMP22 txn prim; 690 compounds, 4% hits; Potency, µM (highest dose often 57.5 µM), actives largely listed as inhibitors
# NLuc Km ctr – Biochemical coelenterazine-based NLuc counterscreen for small molecule modulators of PMP22 gene expression - Km assay; shares compounds with PMP22 txn prim; secreted NLuc enzyme, coelenterazine luminescence, Km conditions; Potency, µM (highest dose often 57.5 µM), usual class: inhibitors; 690 compounds, 5% hits; AID 1508639, 2021
# FLuc ctr PMP22 – Biochemical FLuc counterscreen for small molecule modulators of PMP22 gene expression. purified P. pyralis FLuc, luminescence, 10 min. AID 1508640, 2021. Potency, µM (titrated, usually from 57.5 µM), hits mostly inhibitors. shares compounds with PMP22 txn prim. 690 tested, under 10 active
# Target sequence (P08659 whole entry, looked up): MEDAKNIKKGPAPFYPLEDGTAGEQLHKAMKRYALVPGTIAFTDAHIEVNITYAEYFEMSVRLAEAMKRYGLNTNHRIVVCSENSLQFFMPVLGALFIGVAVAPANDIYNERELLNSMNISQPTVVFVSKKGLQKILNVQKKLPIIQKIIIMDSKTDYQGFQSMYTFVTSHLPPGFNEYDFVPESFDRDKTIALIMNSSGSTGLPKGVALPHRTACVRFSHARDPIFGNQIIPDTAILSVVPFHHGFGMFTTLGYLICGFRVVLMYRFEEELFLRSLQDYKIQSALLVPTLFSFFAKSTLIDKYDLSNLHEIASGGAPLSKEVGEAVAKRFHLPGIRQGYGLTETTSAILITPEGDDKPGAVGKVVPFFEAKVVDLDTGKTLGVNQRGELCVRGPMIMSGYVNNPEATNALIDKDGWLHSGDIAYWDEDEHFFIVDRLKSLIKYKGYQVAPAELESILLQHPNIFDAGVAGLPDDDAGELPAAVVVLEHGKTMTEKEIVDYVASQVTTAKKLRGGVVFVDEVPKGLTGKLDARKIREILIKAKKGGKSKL
# S16 viab conf – Cell viability qHTS assay in S16 Pmp22-F2sN cells - Confirmatory screen; shares compounds with PMP22 txn prim; S16 Schwann cells viability, CellTiter-Glo ATP luminescence, 24 h; Potency, µM (highest dose often 57.5 µM), usual class: cytotoxic; 690 compounds, 7% hits; AID 1508641, 2021
# PMP22 txn cnf – Cell-based coincidence reporter assay to measure PMP22 gene transcription in S16 Pmp22-F2sN cells - Confirmatory screen; shares compounds with PMP22 txn prim; S16 Schwann cells Pmp22-F2sN, dual luciferase, 24 h; Potency, µM (highest dose often 57.5 µM), most hits filed as inhibitors; 690 compounds, 22% hits; AID 1508646, 2021; active = clear falling dose curves in both reporters; inconclusive = both reporters move, but less clearly or upward; inactive = either reporter flat; the % is the FLuc reporter signal
# PMP22 prot conf – Cell-based HiBiT reporter assay to measure PMP22 protein expression in S16 Pmp22-HiBiT cells - Confirmatory screen | shares compounds with PMP22 txn prim | S16 Schwann cells Pmp22-HiBiT, luminescence, 48 h | Potency, µM (series often up to 27.9 µM), most hits filed as inhibitors | 95 tested, under 10 active
# Target sequence (P25094 whole entry, looked up): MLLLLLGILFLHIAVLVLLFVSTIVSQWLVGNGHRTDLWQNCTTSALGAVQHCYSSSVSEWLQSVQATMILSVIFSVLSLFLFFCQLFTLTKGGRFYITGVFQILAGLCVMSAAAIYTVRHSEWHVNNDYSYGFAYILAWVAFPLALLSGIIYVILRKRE
# Hits are given with their value; 0 = inactive; ? = inconclusive; - = not tested or not shown. Unless noted, calls follow the shape of the dose curve; as a rule, active = well fitted curve in the direction sought with a large enough effect; inconclusive = small, poorly fitted or top-dose-only effect, or another doubt; inactive = no such curve, though single readings can be large; an effect the other way counts as inactive or inconclusive.
SMILES,S16 F2sN tox,PTAP-TSG101 blk,PMP22 txn prim,mTORC1 inh,GALK inh,NLuc sat counter,NLuc Km ctr,FLuc ctr PMP22,S16 viab conf,PMP22 txn cnf,others
CCOc1ccccc1NC(=O)c1c(NC(=O)COc2ccccc2)sc2c1CCCCC2,0,0,13µM,0,0,0,0,0,0,0,
O=c1oc2ccccc2cc1-c1cn2cc(Cc3ccc(Br)cc3)sc2n1,0,0,?,0,0,0,0,0,0,?,
Cc1ccc(C)c(NC(=O)Cn2c(=O)n(CCC(=O)NCc3ccc4c(c3)OCO4)c(=O)c3ccccc32)c1,0,0,0,0,0,-,-,-,-,-,
CCCCCCOc1ccc(/C=C/C(=O)Nc2sc3c(c2C(=O)OC)CCC3)cc1OC,?,0,7µM,0,0,0,0,0,0,0,
COc1cccc(C(=O)CN2CCN(S(=O)(=O)c3ccc(Cl)cc3)CC2)c1,0,0,0,0,0,-,-,-,-,-,
O=C(NCCCc1nc2ccccc2n1Cc1ccc(Cl)cc1)C1CCCCC1,0,0,?,0,0,-,-,-,-,-,
COc1ccccc1OCCSc1nc2ccccc2n1CC(=O)N1CCOCC1,0,0,0,0,0,-,-,-,-,-,
O=C(NCCc1ccc(Cl)cc1)c1ccc(Cn2c(=O)[nH]c3ccccc3c2=O)cc1,0,0,3.2µM,0,0,0,0,0,0,?,
Cc1ccc(C)c(NC(=O)Cn2c(=O)n(Cc3ccc4c(c3)OCO4)c(=O)c3ccc(C(=O)NC4CCCCC4)cc32)c1,0,0,4µM,0,0,0,0,0,0,18µM,PMP22 prot conf=0
Cc1ccc(CN(C(=O)c2ccc([N+](=O)[O-])cc2)c2ccccn2)cc1,0,0,0,0,0,-,-,-,-,-,
COC(=O)CS(=O)(=O)c1nc2ccccc2nc1N1CCCCC1,?,0,11µM,?,0,?,?,0,0,9.9µM,PMP22 prot conf=?
Cc1cc(F)ccc1NC(=O)C1CCCN(C(=O)c2cnn(-c3ccccc3)c2-n2cccc2)C1 (configuration not stated),?,0,?,0,0,-,-,-,-,-,
CCc1ccc(NC(=O)Cn2c(=O)n(CCC(=O)NCCc3ccc(OC)c(OC)c3)c(=O)c3ccccc32)cc1,0,0,0,0,0,-,-,-,-,-,
CC1CCCN(S(=O)(=O)c2ccc(N3CCCCS3(=O)=O)cc2)C1 (configuration not stated),0,0,?,0,0,0,0,0,0,0,
Cc1ccccc1Cn1nnc2c(=O)[nH]c(C3CCN(C(=O)c4ccc(F)cc4)CC3)nc21,0,0,10µM,0,0,?,0,0,0,0,
COc1ccc(NC(=O)CSc2nc(-c3cccs3)cc(C(F)(F)F)c2C#N)cc1,0,0,0,0,0,-,-,-,-,-,
COc1ccc(NS(=O)(=O)c2ccc3c(c2)CC(C)N3C(=O)C2CCC2)cc1OC (configuration not stated),0,0,3µM,0,0,0,?,0,0,?,
Cc1ccc(Cc2c(C)nc3c(-c4ccccc4)c(C)[nH]n3c2=O)cc1,?,0,?,0,0,-,-,-,-,-,
COc1ccc(NC(=O)NCC2CCN(Cc3ccccc3F)CC2)c(OC)c1,0,0,?,0,0,-,-,-,-,-,
Cc1nc2c(-c3ccccc3)c(C)[nH]n2c(=O)c1Cc1ccc(Br)cc1,10µM,0,9.5µM,?,0,-,-,-,-,-,
Cc1cc(C)c(NC(=O)Cn2c(=O)n(Cc3ccc(C(=O)NCc4ccc5c(c4)OCO5)cc3)c(=O)c3ccccc32)c(C)c1,?,0,11µM,5.2µM,0,0,0,0,27µM,8.9µM,
Cn1c(=O)oc2cc(S(=O)(=O)N3CCCC(C(=O)N4CCN(c5cccc(Cl)c5)CC4)C3)ccc21 (configuration not stated),0,0,13µM,0,0,0,0,0,0,17µM,PMP22 prot conf=?
O=C(Nc1ccc2oc(-c3ccc4ccccc4c3)nc2c1)c1cc(Cl)ccc1Cl,0,0,0,0,0,-,-,-,-,-,
CCC1=Nc2cc(C(=O)NCc3ccccc3Cl)ccc2Sc2ccc(C)cc21,0,0,10µM,?,0,0,0,0,0,0,
Cc1ccc(-c2c(C)n3c4c(=O)n(C)c(=O)n(C)c4nc3n2-c2cccc(O)c2)cc1,0,0,16µM,0,0,?,?,0,0,?,
Cc1ccc(C)c(N2CCN(C(=O)c3cnn(C(C)(C)C)c3C3CCN(C(=O)OC(C)(C)C)CC3)CC2)c1,0,0,?,0,0,-,-,-,-,-,
COc1ccccc1Nc1ncnc2scc(-c3ccc(F)cc3)c12,0,0,18µM,0,0,0,0,0,0,0,
